The list is not random: actives were taken first. Their share in the collection is about 6%.
D3 ag – activates the human D3 dopamine receptor; P35462; D3R DiscoveRx beta-arrestin cells, luminescence, 90 min; max activation, %; 0.58% of 410,000 active; in the data active means max activation above about 30%; further: 0% is about no effect
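Cells at 1500/well, incubated overnight, then treated with pinned compounds (dopamine as control) for 90 min at 37 degrees C. DiscoveRx reagent added for 30 - 60 minutes at room temperature; luminescence read.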
D1 potentiator – human D1 dopamine receptor positive modulation. P21728. HEK293 TREx D1 cells, calcium flux, dopamine EC20 potentiation. potentiation, % at 10 µM. 0.036% of 360,000 active. AID 504651; in the data active means potentiation above about 30%; further: 0% is about no effect
Target sequence (P21728 whole entry, looked up): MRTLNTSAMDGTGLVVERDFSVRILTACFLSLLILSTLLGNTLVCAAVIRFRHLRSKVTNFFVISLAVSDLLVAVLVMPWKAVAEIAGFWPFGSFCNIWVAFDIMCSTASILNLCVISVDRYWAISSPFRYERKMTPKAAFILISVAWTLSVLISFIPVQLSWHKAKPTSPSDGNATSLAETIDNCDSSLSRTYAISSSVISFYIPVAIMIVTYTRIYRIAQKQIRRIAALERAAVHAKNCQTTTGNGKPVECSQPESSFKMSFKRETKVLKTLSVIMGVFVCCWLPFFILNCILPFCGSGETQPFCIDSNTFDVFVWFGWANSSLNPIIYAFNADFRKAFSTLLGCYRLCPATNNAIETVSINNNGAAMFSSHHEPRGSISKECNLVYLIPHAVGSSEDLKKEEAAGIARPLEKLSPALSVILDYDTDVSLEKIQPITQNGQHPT
Chronic BCR inh – inhibitors of chronic active B-cell receptor signaling; 0.05% of 340,000 active; ABC-DLBCL IkBa-CBG/CBR reporter, luminescence ratio, 4 h; Potency, µM (doses to about 46.1 µM), inactives show at the highest dose activity change, negative = inhibition, actives largely listed as inhibitors; active means well fitted inhibition curve with a large enough effect in the signal ratio, with a control signal flat, not every such curve was filed as active; inconclusive means small, poorly fitted or top-dose-only effect, or effect the other way, or a change in a side signal; the % refers to the signal ratio;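 further: potency means the concentration at half of the fitted maximal effect; plate controls were basal doxycycline-induced cells for no effect and cells given 10 µM MG132 for full effect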
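Doxycycline induced both beetle luciferases in TMD8 lymphoma cells; IKK-driven degradation limits the IkappaBalpha-fused green signal, while red luminescence normalises for cell number and nonspecific effects. Compounds tested up to 46 uM, 4 hrs.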
D1 agonist – activates the human D1 dopamine receptor. P21728. HEK293 T-REx D1 cells, calcium flux, agonist mode. activation, % at 2 µM. 1% of 360,000 active; in the data active means activation above about 30%; further: 0% is about no effect
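Tetracycline-induced HEK293 TREx D1 cells, force-coupled to calcium signalling, were dye-loaded with a no-wash calcium kit. Compound was pin-added after a 10 s baseline. Fluorescence was read kinetically at 1 cycle/s for 180 s, with calcium rises flagged as agonism.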
D3 antag – antagonists of human D3 dopamine receptor. 2.5% of 360,000 active. max response, negative = inhibition, %. AID 652054. D3R cells, DiscoveRx beta-arrestin luminescence, antagonist mode; active compounds read low; in the data active means max response below about -50%; inconclusive means no clear call, values can overlap the other calls; further: on the % scale 0 is the no-effect control and ±100 the full control effect
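Cells expressing the human receptor were seeded at 1500 cells/well, incubated overnight at 37 degrees C in 5% CO2, then exposed to library compounds with dopamine controls for 90 minutes at 37 degrees C before luminescent detection.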
D1 antag – human D1 dopamine receptor antagonism; P21728; HEK293 TREx D1 cells, calcium flux, dopamine EC80; active compounds read low; activity change, negative = inhibition, % at 10 µM; 3.2% of 360,000 active; in the data active means activity change below about -30%; further: on the % scale 0 is the no-effect control and ±100 the full control effect
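Using tetracycline-induced force-coupled D1 Hek293 cells and a calcium dye, signals were followed for 180 s after compound, then for 180 s after EC80 dopamine, to detect inhibitors.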
Numbers without * were called inactive; ? = inconclusive; / = not tested or not shown; [ ] = another dose, or the depositor's remark.

SMILES	D3 ag	D1 potentiator	Chronic BCR inh	D1 agonist	D3 antag	D1 antag
O=C(Nc1ccccc1)C1=C[C@H](c2csc3ccccc23)C[C@H](OCc2ccc(CO)cc2)O1	36*	-4	?	4	4	5
COC(=O)c1ccccc1COc1cccn2c(N(C)CC3CC3)c(C)nc12	-9	/	/	/	-5	/
O=C(c1ccccc1)c1ccc(OCCCCN2CCCCC2)cc1	-4	-3	16%	11	-87*	3
COc1cccc(-c2cn3c(n2)sc2cc(C(=O)NCCCc4ccccc4)ccc23)c1	13	3	/	4	/	-34*
Cc1ccccc1CC1CCN(CCCNC(=O)Nc2ccccc2)CC1	-5	-7	-1%	12	-83*	-16
CNS(=O)(=O)c1cn(CC(=O)N2CCN(c3cccc(C)c3C)CC2)cc1S(=O)(=O)NC	-2	0	/	0	/	-12
COc1ccc([C@]23Cc4cc(OC)c(OC)cc4C(O2)c2c(cc(-c4ccccc4)oc2=O)O3)cc1	/	-2	14%[9.22 µM]	0	/	-13
COC(=O)c1ccc(NC(=O)CN2C(=O)C3C4C=CC(C4)C3C2=O)cc1 (stereo not given)	9	7	-10%	2	-12	-9
Cc1ccc(C(C)C)c(OCCCCCN2CCOCC2)c1	-17	-10	10%	1	-52*	8
CCN(CC(=O)Nc1c(F)cccc1F)C(=O)Cn1[nH]c(=O)c2ccccc2c1=O	-1	-2	5%	1	0	-50*
COc1ccc(CN2C3CCCC2CC(NC(=O)Nc2ccccc2C)C3)cc1 (stereo not given)	-9	-2	0%	5	-92*	-12
COc1ccc(OC)c(NC(=O)C(=O)NNC(=O)C23CC4CC(CC(C4)C2)C3)c1	4	11	-20%	40*	9	0
O=C(COCc1cc(-c2cccs2)on1)NCc1ccc(F)cc1	-5	-2	/	-1	/	7
CCCN1CCC(NC(=O)c2cccc(Oc3ccccc3)c2)CC1	-7	-5	4%	2	-23	-14
Cc1ccc(CN2C(=O)CSCC2(C)C(=O)NC(C)C)cc1 (stereo not given)	8	/	/	/	24	/
COc1cc(C2C(C(=O)c3ccc(C)o3)=C(O)C(=O)N2c2cc(C)on2)cc(Br)c1O (stereo not given)	0	-1	?	2	-57*	6
C(=C\c1ccccc1)/CN1CCN(C(CCc2ccccc2)c2nnnn2C2CCCCC2)CC1 (stereo not given)	-20	/	/	/	-59*	/
O=S(=O)(NCCc1nnc2ccc(SCc3ccccc3Cl)nn12)c1ccccc1	7	12	/	-1	/	-5
CCN1CCc2c(sc(-n3cccc3)c2C(CCC(C)C)NC(=O)NCCC(=O)OC)C1 (stereo not given)	-18	1	/	13	/	-5
Fc1ccc(CNc2nc(-c3ccccc3)cc(C(F)(F)F)n2)cc1	-6	0	/	21	/	-2
CCOc1nc(NC(=O)NS(=O)(=O)c2ccccc2F)nc(-c2ccccc2)n1	2	1	?	1	9	-31*
NS(=O)(=O)c1ccc(NC(=O)c2cccc3ccccc23)cc1	-1	-7	?	0	7	-36*
N#C/C(C(=O)N1CCOCC1)=c1/s/c(=C\c2ccccn2)c(=O)n1-c1ccccc1	7	-4	?	0	6	-26
COc1ccc2cc(C3CC=C(COC(C)=O)CN3S(=O)(=O)c3ccccc3[N+](=O)[O-])n(C(=O)OC(C)(C)C)c2c1 (stereo not given)	-11	/	/	/	-13	/
CCN(CC)S(=O)(=O)c1ccc(NC2CCN(Cc3ccccc3)CC2)nc1	-14	-9	5%	34*	-20	-38*
Cc1ccc2[nH]c3c(NCc4ccccc4)ncnc3c2c1	-12	-8	16%	40*	-6	-51*
COc1ccc(CNC(=O)CCCn2nc(C)c3sc4ccccc4c3c2=O)cc1OC	8	-3	/	8	/	2
O=Cc1cn(-c2ccccc2)nc1-c1ccc(F)cc1	-2	-4	?	1	-2	-12
COc1cccc(NC(=O)N2CCN3CCCCC3C2)c1 (stereo not given)	-25	-4	?	3	/	4
Cc1ccc(C)c(NS(=O)(=O)c2ccc3oc(=O)c4ncn(C)c4c3c2)c1	-22	-1	/	10	/	-5
